Consider eight sequences from paper PMC7862700, “An all-to-all approach to the identification of sequence-specific readers for epigenetic DNA modifications on cytosine”.

Common to all, as to assay: DAPPL (digital affinity profiling via proximity ligation, sequencing); 10 mM Tris-HCl pH 7.5, 50 mM NaCl, 1 mM DTT, 4% glycerol, room temperature, 30 min; GST-TFs on glutathione beads, 16-mer random dsDNA library, 0.1% formaldehyde crosslink after washing; high values mean tight binding
Holding throughout (conditions): protein: recombinant; tags: N-terminal GST; dsDNA, one strand shown

In one assay the target is T1, FLI1 (Homo sapiens, UniProt Q01543 1-452).
T1 sequence: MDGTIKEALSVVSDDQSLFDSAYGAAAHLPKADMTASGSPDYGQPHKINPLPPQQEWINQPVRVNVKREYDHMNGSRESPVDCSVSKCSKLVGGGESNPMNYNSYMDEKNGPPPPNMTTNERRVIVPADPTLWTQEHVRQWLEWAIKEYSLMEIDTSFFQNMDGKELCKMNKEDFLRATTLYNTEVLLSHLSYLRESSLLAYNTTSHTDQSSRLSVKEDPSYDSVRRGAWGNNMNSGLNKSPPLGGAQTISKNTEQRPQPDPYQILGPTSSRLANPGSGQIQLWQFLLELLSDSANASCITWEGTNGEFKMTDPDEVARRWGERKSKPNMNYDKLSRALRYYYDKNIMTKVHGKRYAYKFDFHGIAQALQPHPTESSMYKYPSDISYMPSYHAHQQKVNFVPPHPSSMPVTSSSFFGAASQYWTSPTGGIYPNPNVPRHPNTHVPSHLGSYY
The method, boiled down: (§1)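 Binding signal is given per hexamer as its read frequency for a factor divided by its frequency in the tag-only sample. GST-fused human transcription factors were expressed in yeast, captured on glutathione beads, barcoded with DNA and pooled with that sample, then incubated with 200 nmole of a 16-mer random double-stranded DNA library in Tris/NaCl/DTT/glycerol buffer for 30 min at room temperature. The pools were then washed, crosslinked, proximity-ligated, amplified by PCR and sequenced on an Illumina NextSeq500.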

In another assay the target is T2, ELK1 (Homo sapiens, UniProt P19419 1-428).
T2 sequence: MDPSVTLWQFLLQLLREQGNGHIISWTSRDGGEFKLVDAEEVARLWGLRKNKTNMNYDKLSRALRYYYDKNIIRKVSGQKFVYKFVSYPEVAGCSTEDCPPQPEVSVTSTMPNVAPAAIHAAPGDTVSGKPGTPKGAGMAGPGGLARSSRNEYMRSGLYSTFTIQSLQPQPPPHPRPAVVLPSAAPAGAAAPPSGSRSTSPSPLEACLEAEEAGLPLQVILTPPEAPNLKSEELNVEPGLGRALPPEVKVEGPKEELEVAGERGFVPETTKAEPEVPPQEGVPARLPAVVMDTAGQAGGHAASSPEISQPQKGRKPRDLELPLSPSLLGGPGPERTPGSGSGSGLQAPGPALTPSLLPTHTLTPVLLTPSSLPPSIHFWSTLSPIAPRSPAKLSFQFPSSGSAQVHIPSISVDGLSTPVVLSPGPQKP
The essentials: as §1

The target of another assay is T3, GABPA (Homo sapiens, UniProt Q06546 1-454).
T3 sequence: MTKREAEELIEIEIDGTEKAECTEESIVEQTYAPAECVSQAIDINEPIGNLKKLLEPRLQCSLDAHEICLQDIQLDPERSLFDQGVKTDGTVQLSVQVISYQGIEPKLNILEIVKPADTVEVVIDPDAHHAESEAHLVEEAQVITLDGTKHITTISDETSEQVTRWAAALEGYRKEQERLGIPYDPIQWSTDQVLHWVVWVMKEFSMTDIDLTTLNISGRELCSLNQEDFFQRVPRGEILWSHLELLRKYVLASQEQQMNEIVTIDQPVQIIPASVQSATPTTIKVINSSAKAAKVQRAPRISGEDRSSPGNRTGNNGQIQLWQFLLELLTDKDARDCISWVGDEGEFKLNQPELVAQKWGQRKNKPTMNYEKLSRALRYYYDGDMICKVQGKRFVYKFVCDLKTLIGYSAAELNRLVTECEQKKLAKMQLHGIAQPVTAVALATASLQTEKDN
The method, boiled down:
as §1

Another assay concerns the target T4, ERG (Homo sapiens, UniProt P11308 1-479).
T4 sequence: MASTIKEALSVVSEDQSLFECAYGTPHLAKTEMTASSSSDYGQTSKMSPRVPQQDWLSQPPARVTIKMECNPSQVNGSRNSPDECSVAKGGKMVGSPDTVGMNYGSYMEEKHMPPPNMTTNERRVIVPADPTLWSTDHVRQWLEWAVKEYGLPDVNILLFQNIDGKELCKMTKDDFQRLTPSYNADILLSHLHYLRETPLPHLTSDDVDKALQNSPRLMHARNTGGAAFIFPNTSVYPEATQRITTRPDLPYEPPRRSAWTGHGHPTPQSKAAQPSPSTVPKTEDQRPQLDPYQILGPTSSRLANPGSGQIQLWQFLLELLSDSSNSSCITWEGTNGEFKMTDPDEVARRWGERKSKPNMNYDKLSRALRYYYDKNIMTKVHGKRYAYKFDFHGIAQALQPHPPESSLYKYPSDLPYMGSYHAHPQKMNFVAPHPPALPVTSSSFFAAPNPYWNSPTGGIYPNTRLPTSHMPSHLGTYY
The method, boiled down: as §1

The target of the next assay is ELF1 (Homo sapiens, UniProt P32519 1-619). The method, boiled down: as §1
Chain of ELF1 (P32519 whole entry): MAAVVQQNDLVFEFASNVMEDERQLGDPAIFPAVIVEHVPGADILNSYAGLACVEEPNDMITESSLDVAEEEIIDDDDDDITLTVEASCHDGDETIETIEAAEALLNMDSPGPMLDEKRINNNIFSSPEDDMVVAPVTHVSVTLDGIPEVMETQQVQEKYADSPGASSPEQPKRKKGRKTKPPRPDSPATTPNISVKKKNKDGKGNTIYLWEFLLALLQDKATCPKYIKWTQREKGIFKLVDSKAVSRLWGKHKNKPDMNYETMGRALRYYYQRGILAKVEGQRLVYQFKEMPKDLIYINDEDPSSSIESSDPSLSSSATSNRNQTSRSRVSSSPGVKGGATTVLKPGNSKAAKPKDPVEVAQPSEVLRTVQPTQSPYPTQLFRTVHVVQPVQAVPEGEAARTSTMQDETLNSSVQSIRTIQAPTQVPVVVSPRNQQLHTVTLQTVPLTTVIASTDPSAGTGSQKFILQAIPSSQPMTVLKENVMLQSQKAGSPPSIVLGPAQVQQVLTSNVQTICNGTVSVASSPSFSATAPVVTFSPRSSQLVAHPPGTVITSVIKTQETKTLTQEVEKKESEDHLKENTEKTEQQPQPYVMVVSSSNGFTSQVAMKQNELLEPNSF
The next assay addresses T5, EHF (Homo sapiens, UniProt Q9NZC4 1-300).
T5 sequence: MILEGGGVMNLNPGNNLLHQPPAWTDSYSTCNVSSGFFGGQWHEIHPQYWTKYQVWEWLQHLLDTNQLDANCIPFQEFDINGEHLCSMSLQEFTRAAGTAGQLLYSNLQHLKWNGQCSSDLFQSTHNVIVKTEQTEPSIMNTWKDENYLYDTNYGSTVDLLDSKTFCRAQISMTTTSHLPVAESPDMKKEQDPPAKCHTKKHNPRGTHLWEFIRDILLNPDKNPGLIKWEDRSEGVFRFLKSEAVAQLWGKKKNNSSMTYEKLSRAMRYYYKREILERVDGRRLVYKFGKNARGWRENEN
The method, boiled down: as §1

The next assay addresses SPI1 (Homo sapiens, UniProt P17947 1-270). The method, boiled down: as §1
The next assay deals with SPIB (Homo sapiens, UniProt Q01892 1-262). The essentials:
as §1

The next assay concerns the target T6, ELK3 (Homo sapiens, UniProt P41970 1-407).
T6 sequence: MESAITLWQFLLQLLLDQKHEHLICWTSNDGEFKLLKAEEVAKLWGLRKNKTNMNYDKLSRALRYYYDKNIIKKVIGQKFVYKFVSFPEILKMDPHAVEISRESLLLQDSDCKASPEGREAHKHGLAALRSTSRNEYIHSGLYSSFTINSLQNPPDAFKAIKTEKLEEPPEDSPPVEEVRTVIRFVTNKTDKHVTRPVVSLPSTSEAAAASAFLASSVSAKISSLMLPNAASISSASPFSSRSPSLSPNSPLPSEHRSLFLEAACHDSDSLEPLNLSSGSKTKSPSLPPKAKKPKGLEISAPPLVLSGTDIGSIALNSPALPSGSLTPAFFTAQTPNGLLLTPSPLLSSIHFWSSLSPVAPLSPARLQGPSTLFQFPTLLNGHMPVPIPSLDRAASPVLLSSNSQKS
The method, boiled down: as §1

Chain of SPIB (Q01892 whole entry): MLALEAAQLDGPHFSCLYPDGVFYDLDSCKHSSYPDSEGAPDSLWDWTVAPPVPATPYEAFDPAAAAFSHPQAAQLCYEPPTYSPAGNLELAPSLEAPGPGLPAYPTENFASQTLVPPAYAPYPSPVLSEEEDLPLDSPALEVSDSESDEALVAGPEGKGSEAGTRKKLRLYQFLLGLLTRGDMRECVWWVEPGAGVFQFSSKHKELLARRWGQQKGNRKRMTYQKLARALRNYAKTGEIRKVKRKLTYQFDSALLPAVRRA

With TACACC, the binding signal with FLI1 is 1.16 fold enrichment (6-mer frequency, TF over GST control); in the assay with ELK1, 1.27 fold enrichment (6-mer frequency, TF over GST control); in the assay with GABPA, 1.14 fold enrichment (6-mer frequency, TF over GST control); with ERG it was 1.27 fold enrichment (6-mer frequency, TF over GST control); with ELF1, 1.17 fold enrichment (6-mer frequency, TF over GST control); with EHF it was 1.22 fold enrichment (6-mer frequency, TF over GST control). Also, the binding signal is 1.1 fold enrichment (6-mer frequency, TF over GST control) with SPI1; 1.11 fold enrichment (6-mer frequency, TF over GST control) with SPIB; 1.14 fold enrichment (6-mer frequency, TF over GST control) with ELK3.

Take CCGAAC: the binding signal is 1.26 fold enrichment (6-mer frequency, TF over GST control) with FLI1; 1.21 fold enrichment (6-mer frequency, TF over GST control) with ELK1; 1.29 fold enrichment (6-mer frequency, TF over GST control) in the assay with GABPA; 1.21 fold enrichment (6-mer frequency, TF over GST control) with ERG; 1.26 fold enrichment (6-mer frequency, TF over GST control) in the assay with ELF1; 1.32 fold enrichment (6-mer frequency, TF over GST control) in the assay with EHF. The binding signal was 1.25 fold enrichment (6-mer frequency, TF over GST control) in the assay with SPI1; 1.2 fold enrichment (6-mer frequency, TF over GST control) with SPIB; 1.33 fold enrichment (6-mer frequency, TF over GST control) in the assay with ELK3.

For CTGCTC, the binding signal is 1.32 fold enrichment (6-mer frequency, TF over GST control) with FLI1; 1.37 fold enrichment (6-mer frequency, TF over GST control) with ELK1; 1.18 fold enrichment (6-mer frequency, TF over GST control) in the assay with GABPA; 1.28 fold enrichment (6-mer frequency, TF over GST control) with ERG; 1.34 fold enrichment (6-mer frequency, TF over GST control) in the assay with ELF1; 1.27 fold enrichment (6-mer frequency, TF over GST control) with EHF. The binding signal with SPI1 is 1.29 fold enrichment (6-mer frequency, TF over GST control); in the assay with SPIB, 1.39 fold enrichment (6-mer frequency, TF over GST control); in the assay with ELK3 it was 1.3 fold enrichment (6-mer frequency, TF over GST control).

Consider TCTGAT, for which the binding signal with FLI1 is 1.15 fold enrichment (6-mer frequency, TF over GST control); in the assay with ELK1, 1.21 fold enrichment (6-mer frequency, TF over GST control); with GABPA, 1.29 fold enrichment (6-mer frequency, TF over GST control); with ERG, 1.1 fold enrichment (6-mer frequency, TF over GST control); with ELF1 it was 1.27 fold enrichment (6-mer frequency, TF over GST control); with EHF, 1.25 fold enrichment (6-mer frequency, TF over GST control). Also, the binding signal in the assay with SPI1 is 1.11 fold enrichment (6-mer frequency, TF over GST control); in the assay with SPIB, 1.31 fold enrichment (6-mer frequency, TF over GST control); in the assay with ELK3, 1.14 fold enrichment (6-mer frequency, TF over GST control).

On to CCTTCC, for which the binding signal is 2.45 fold enrichment (6-mer frequency, TF over GST control) in the assay with FLI1; 2.68 fold enrichment (6-mer frequency, TF over GST control) in the assay with ELK1; 2.22 fold enrichment (6-mer frequency, TF over GST control) with GABPA; 3.03 fold enrichment (6-mer frequency, TF over GST control) with ERG; 2.39 fold enrichment (6-mer frequency, TF over GST control) in the assay with ELF1; 2.75 fold enrichment (6-mer frequency, TF over GST control) with EHF. Further, the binding signal with SPI1 is 2.48 fold enrichment (6-mer frequency, TF over GST control); with SPIB it was 2.75 fold enrichment (6-mer frequency, TF over GST control); with ELK3 it was 2.47 fold enrichment (6-mer frequency, TF over GST control).

In the case of TCTCTA, the binding signal was 1.21 fold enrichment (6-mer frequency, TF over GST control) with FLI1; 1.31 fold enrichment (6-mer frequency, TF over GST control) with ELK1; 1.23 fold enrichment (6-mer frequency, TF over GST control) with GABPA; 1.36 fold enrichment (6-mer frequency, TF over GST control) with ERG; 1.36 fold enrichment (6-mer frequency, TF over GST control) in the assay with ELF1; 1.34 fold enrichment (6-mer frequency, TF over GST control) in the assay with EHF. Moreover, the binding signal in the assay with SPI1 is 1.26 fold enrichment (6-mer frequency, TF over GST control); with SPIB, 1.33 fold enrichment (6-mer frequency, TF over GST control); in the assay with ELK3, 1.22 fold enrichment (6-mer frequency, TF over GST control).

In the case of TCTTGT, the binding signal with FLI1 is 1.48 fold enrichment (6-mer frequency, TF over GST control); with ELK1, 1.64 fold enrichment (6-mer frequency, TF over GST control); with GABPA it was 1.53 fold enrichment (6-mer frequency, TF over GST control); in the assay with ERG it was 1.54 fold enrichment (6-mer frequency, TF over GST control); with ELF1 it was 1.53 fold enrichment (6-mer frequency, TF over GST control); with EHF it was 1.57 fold enrichment (6-mer frequency, TF over GST control). The binding signal in the assay with SPI1 is 1.5 fold enrichment (6-mer frequency, TF over GST control); with SPIB it was 1.55 fold enrichment (6-mer frequency, TF over GST control); with ELK3, 1.58 fold enrichment (6-mer frequency, TF over GST control).

With ATTGAT, the binding signal was 1.28 fold enrichment (6-mer frequency, TF over GST control) in the assay with FLI1; 1.35 fold enrichment (6-mer frequency, TF over GST control) with ELK1; 1.39 fold enrichment (6-mer frequency, TF over GST control) with GABPA; 1.33 fold enrichment (6-mer frequency, TF over GST control) with ERG; 1.31 fold enrichment (6-mer frequency, TF over GST control) in the assay with ELF1; 1.17 fold enrichment (6-mer frequency, TF over GST control) with EHF. In addition, the binding signal with SPI1 is 1.24 fold enrichment (6-mer frequency, TF over GST control); with SPIB, 1.16 fold enrichment (6-mer frequency, TF over GST control); with ELK3, 1.33 fold enrichment (6-mer frequency, TF over GST control).
